This note sets out measurements from PubChem BioAssay (NCATS).

Records with an inconclusive call do not appear. The source made the active and inactive calls. Unless noted, calls come from the whole dose curve; as a rule, active = well fitted inhibition curve with a large enough effect; inconclusive = small, poorly fitted or top-dose-only effect; inactive = no such curve, though single readings can be large or run the other way. Starred links: 1 amine or outer side, 2 acyl side, 3 side chain; linkers in the order of their positions; H or OH if unused. Positions of bridges follow the written chain, without caps; N, C: chain ends. Non-standard residues stand in square brackets, D forms with d. Residues, ends and D or L forms follow the SMILES beside them. Chains are numbered I, II in the order given. Actinocin(9to1) = Cc1c2oc3c(C)ccc(C(=O)[*:1])c3nc-2c(C(=O)[*:2])c(N)c1=O; NMeV = CN[CH](C(=O)O)C(C)C; Sar = CNCC(=O)O

A short description of experiment [1]: qHTS profiling of the MIPE4 collection as inhibitors of Plasmodium falciparum (DD2) proliferation (AID 743345; call rule not given here). The settings on record: P. falciparum Dd2 in erythrocytes, SYBR Green DNA, 72 h; at 28.5 µM (top of the series) unless noted. In a few lines:
(§1)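 Parasite DNA was quantified by SYBR Green I fluorescence (ex 485, em 535 nm) after overnight lysis in saponin/Triton buffer at room temperature. Cultures at 0.3% parasitemia and 2.5% hematocrit were first exposed to compound for 72 h at 37 C; signals were normalised to artemisinin (0.29 uM) and vehicle wells.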
Background: In qHTS, concentration-response curves come from the screen itself.

Experiment [2] is described as follows: qHTS profiling of the MIPE4 collection as inhibitors of Plasmodium falciparum (DD2) proliferation (Rep 2) (AID 743346; call rule not given here). The settings on record: P. falciparum Dd2 in erythrocytes, SYBR Green DNA, 72 h; at 28.5 µM (top of the series) unless noted. In a few lines:
as §1

Experiment [3] in a line: qHTS profiling of the MIPE4 collection as inhibitors of Plasmodium falciparum (HB3) proliferation (AID 743347; call rule not given here;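 note: plate controls were DMSO vehicle wells for no effect and artemisinin wells for full effect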). The settings on record: P. falciparum HB3 in erythrocytes, SYBR Green DNA, 72 h; at 28.5 µM (top of the series) unless noted. In a few lines: as §1
Experiment [4] is described as follows: High-throughput drug toxicity screening in the BPDCN cell line Cal-1 (AID 1224825; call rule not given here). The settings on record: Cal-1 BPDCN cell viability, qHTS; at 45.8 µM (top of the series) unless noted. The essentials:
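CellTiter-Glo luminescence after 48 h compound exposure; percent activity scaled with DMSO as 100% and bortezomib (9.2 uM final) as 0%. Cal-1 cells seeded at 500/well in RPMI, 10% FBS, no phenol red.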

The nature of experiment [5]: qHTS assay for measurement of the activity of small molecule inhibitors on Zika virus induced Caspase-3 activity in human iPSC derived neural progenitor cells (hNPCs) (AID 1224857). Note: nearly all actives have a fitted effect of over 65% in size. Note: potency is the fitted concentration of half-maximal effect. The essentials: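 Pretreat hNPCs with compound 1 h; infect ZIKV 2 FFU/cell; 6 h 37 C, 5% CO2; Caspase-Glo 3/7, 30 min RT; luminescence; normalize to no-virus and virus-only wells.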
Experiment [6] can be described thus: qHTS assay for measurement of the activity of small molecule inhibitors on Zika virus induced Caspase-3 activity in human astrocytoma cells (AID 1224859).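 Note: plate controls were ZIKV-infected untreated cells for no effect and uninfected cells for full effect.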 The essentials:
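Human SNB-19 astrocytoma cells in RPMI 1640 with 10% FBS receive compound one hour ahead of Zika virus at 2 FFU/cell. After 6 h infection, caspase-3/7 activity is detected by Caspase-Glo luminescence.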

A short description of experiment [7]: qHTS Screen of the MIPE 4.0 Collection Against Ewings Sarcoma (RDES) (AID 1259252). Note: nearly all actives have a fitted effect of over 35% in size. Note: potency is the fitted concentration of half-maximal effect. The essentials: (§2)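 Dose series incubated 48 h with cells in RPMI plus 5% FBS, glutamine and penicillin/streptomycin; cell viability then quantified via CellTiter-Glo.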
The nature of experiment [8]: qHTS Screen of the MIPE 4.0 Collection Against Ewings Sarcoma (TC71) (AID 1259253). Note: nearly all actives have a fitted effect of over 40% in size. Note: potency is the fitted concentration of half-maximal effect. The essentials:
as §2

Experiment [9] is described as follows: qHTS Screen of the MIPE 4.0 Collection Against Ewings Sarcoma (EW8) (AID 1259255).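 For viability: 100% = DMSO-treated cells and 0% = medium-only wells without cells.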 Note: nearly all actives have a fitted effect of over 35% in size. Note: potency is the fitted concentration of half-maximal effect. The essentials: as §2

In experiment [1], `Cc1c2oc3c(C)ccc(C(=O)NC4C(=O)NC(C(C)C)C(=O)N5CCCC5C(=O)N(C)CC(=O)N(C)C(C(C)C)C(=O)OC4C)c3nc-2c(C(=O)NC2C(=O)NC(C(C)C)C(=O)N3CCCC3C(=O)N(C)CC(=O)N(C)C(C(C)C)C(=O)OC2C)c(N)c1=O` (centres undefined) (I: TVP[Sar][NMeV] / II: TVP[Sar][NMeV]; ester I:1-I:C, II:1-II:C; linker I:N-II:N via Actinocin(9to1); configuration not given here) registered a parasite growth remaining, % of DMSO control (lower = more inhibition) of 3.9%. In addition, in [2], the parasite growth, % of control (lower = inhibition) came out at 15.2%. Moreover, the growth, % of control in experiment [3] is 2.3%. For the same compound, the viability (% of control) in experiment [4] was determined as 1.96%. The Potency result in experiment [5], in experiment [6], in experiment [7], in [8] and in experiment [9] was “inactive” throughout.

`CN(C)c1ccc2cc(C(=O)N[C@@H](CCCN=C(N)CCl)C(=O)NCc3ccccc3)ccc2c1` gave a parasite growth remaining, % of DMSO control (lower = more inhibition) in experiment [1] of 8.25%. In addition, in experiment [2], the parasite growth, % of control (lower = inhibition) amounted to 9.19%. Besides, in experiment [3], the growth, % of control was 9.16%. For the same compound, in experiment [4], the viability (% of control) came to 2.66%. The Potency is 20.9 µM (active) in experiment [5], 0.833 µM (active) in experiment [7], 11.8 µM (active) in experiment [8] and 9.35 µM (active) in [9]. Moreover, the Potency result in experiment [6] was “inactive”.

In turn, `CCN(CC)CCNC(=O)c1c(C)[nH]c(C=C2C(=O)Nc3ccc(F)cc32)c1C` came in with a parasite growth remaining, % of DMSO control (lower = more inhibition) in experiment [1] of 7.72% [at 57.5 µM]. For the same compound, in experiment [2], the parasite growth, % of control (lower = inhibition) amounted to 16% [at 57.5 µM]. Moreover, the growth, % of control in experiment [3] is 5.65% [at 57.5 µM]. The viability (% of control) in [4] was 4.58% [at 92.2 µM]. For the same compound, the Potency result in experiment [5] and in [6] was “inactive” throughout. The Potency is 13.6 µM (active) in [8] and 4.29 µM (active) in [9].

Regarding `CC[C@H]1OC(=O)[C@H](C)[C@@H](O[C@H]2C[C@@](C)(OC)[C@@H](O)[C@H](C)O2)[C@H](C)[C@@H](O[C@@H]2O[C@H](C)C[C@H](N(C)C)[C@@H]2O)[C@](C)(OC)C[C@@H](C)C(=O)[C@H](C)[C@@H](O)[C@]1(C)O`, the parasite growth remaining, % of DMSO control (lower = more inhibition) in experiment [1] came out at 44.2%. Further, in experiment [2], the parasite growth, % of control (lower = inhibition) is 66.9%. For the same compound, the viability (% of control) in [4] was 108%. Also, the Potency result in [5], in experiment [6], in experiment [8] and in [9] was “inactive” in each case.

In experiment [1], `OCc1ccccc1O[C@@H]1O[C@H](CO)[C@H](O)[C@H](O)[C@H]1O` displayed a parasite growth remaining, % of DMSO control (lower = more inhibition) of 96.7%. In [2], the parasite growth, % of control (lower = inhibition) was 89.7%. Also, the growth, % of control in experiment [3] turned out to be 92.1%. For the same compound, in experiment [4], the viability (% of control) stood at 108%. The Potency entry in experiment [5], in [6], in experiment [7], in experiment [8] and in experiment [9] was “inactive” in each case.

In the case of `CON=C(C(=O)N[C@@H]1C(=O)N2C(C(=O)O)=C(Cn3ccc(=N)n3CCO)CS[C@H]12)c1csc(N)n1`, the viability (% of control) in [4] worked out at 95.7%. The Potency entry in experiment [5], in experiment [6], in experiment [7], in experiment [8] and in experiment [9] was “inactive” each time.

With `CCCCCCCCCCCCCCCC(=O)OC[C@@H](NC(=O)C(Cl)Cl)[C@H](O)c1ccc([N+](=O)[O-])cc1`, the parasite growth remaining, % of DMSO control (lower = more inhibition) in [1] came to 95.4%. The parasite growth, % of control (lower = inhibition) in experiment [2] was determined as 135%. The growth, % of control in experiment [3] is 112%. Besides, the viability (% of control) in experiment [4] worked out at 117%. Further, the Potency result in experiment [5], in [6], in experiment [7], in experiment [8] and in [9] was “inactive” in each case.

In turn, `CCCCOc1ccc(C(=O)Nc2ccc(F)cc2F)cc1` came in with a parasite growth remaining, % of DMSO control (lower = more inhibition) in experiment [1] of 95.7%. The parasite growth, % of control (lower = inhibition) in experiment [2] was found to be 174%. Also, in experiment [3], the growth, % of control worked out at 94.1%. Further, the viability (% of control) in experiment [4] was found to be 105%. The Potency entry in experiment [6], in experiment [7], in experiment [8] and in experiment [9] was “inactive” throughout.

`C#CCC(Cc1cnc2nc(N)nc(N)c2n1)c1ccc(C(=O)N[C@@H](CCC(=O)O)C(=O)O)cc1` (some centres undefined) yielded a parasite growth remaining, % of DMSO control (lower = more inhibition) in experiment [1] of 8.51%. The parasite growth, % of control (lower = inhibition) in experiment [2] was determined as 9.31%. The same compound displayed a growth, % of control in experiment [3] of 18%. Besides, the viability (% of control) in experiment [4] came out at 36.9%. For the same compound, the Potency entry in experiment [5] and in experiment [6] was “inactive” in each case. Moreover, the Potency in experiment [7], in experiment [8] and in [9] was 0.0372 µM (active) in each case.
